Assay outcomes (PubChem)
Shown are actives, neighbours in structure and some others; about 11% of the full set was active somewhere.
VACV mCherry inh – qHTS for Stage-Specific Inhibitors of Vaccinia Orthopoxvirus: mCherry Reporter Primary qHTS | Potency, µM (top dose mostly 36.5 µM), inactives show top-dose activity change, negative = inhibition, most hits filed as inhibitors | AID 720579, 2013 | 310,000 compounds, 0.63% hits | Vaccinia virus mCherry reporter infection, fluorescence; calls by dose curve; tested in A549 cells; also: % is scaled to controls: 0 for no effect and ±100 for the full control effect; nearly all actives have a fitted effect of over 35% in size
HCV inh – qHTS Assay for Inhibitors of Hepatitis C Virus (HCV); Huh7.5.1 HCVcc-Cre infection, luciferase reporter, 44 h; Potency, µM (top dose mostly 41.8 µM), for the others: at the highest dose activity change, negative = inhibition, most hits filed as inhibitors; 340,000 compounds, 3.4% hits; also: % is scaled to controls: 0 for no effect and ±100 for the full control effect
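Luciferase read-out (15 sec integration) after a 15 min room-temperature substrate step quantifies HCVcc-Cre infection. Cells, 1,000 per well, had compound added 4 h post-plating, then virus at ~0.5 moi, and were cultured 44 h.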
Pf growth 48h – Primary qHTS for delayed death inhibitors of the malarial parasite plastid, 48 hour incubation; 310,000 compounds, 5.9% hits; P. falciparum luciferase growth in erythrocytes, 48 h; AID 504832, 2011; Potency, µM (titrated, usually from 28.7 µM), inactives show at the top dose activity change, negative = inhibition, hits mostly inhibitors; also: % is scaled to controls: 0 for no effect and ±100 for the full control effect
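Growth was read as firefly luciferase luminescence after a 48 h, 37 C, 5% CO2 exposure of compounds to reporter-bearing P. falciparum cultures (0.1% parasitemia, 2% hematocrit final) in Albumax-supplemented RPMI 1640.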
Vaccinia Venus – qHTS for Stage-Specific Inhibitors of Vaccinia Orthopoxvirus: Venus Reporter Primary qHTS | Vaccinia virus Venus reporter expression, fluorescence | Potency, µM (doses to about 36.5 µM), inactives show at the top dose activity change, negative = inhibition, most hits filed as inhibitors | 330,000 compounds, 0.46% hits | AID 720580, 2013; calls by dose curve; tested in A549 cells; also: % is scaled to controls: 0 for no effect and ±100 for the full control effect; nearly all actives have a fitted effect of over 30% in size
Pf growth 96h – Primary qHTS for delayed death inhibitors of the malarial parasite plastid, 96 hour incubation; 320,000 compounds, 6.9% hits; AID 504834, 2011; Potency, µM (highest dose often 28.7 µM), for inactives: top-dose activity change, negative = inhibition, most hits filed as inhibitors; P. falciparum luciferase reporter growth, 96 h; also: % is scaled to controls: 0 for no effect and ±100 for the full control effect
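96 h incubation, 37 C, 5% CO2, of luciferase-reporter P. falciparum-infected RBCs (2% hematocrit, 0.05% parasitemia final) with test compounds; endpoint luminescence.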
NS1 inh – qHTS Assay for Inhibitors of Influenza NS1 Protein Function. Potency, µM (highest dose often 46.1 µM), for inactives: top-dose activity, positive = more growth. AID 2326, 2010. 270,000 compounds, 0.4% hits; calls by dose curve; also: actives are rising curves; nearly all actives have a fitted effect of over 50% in size
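Read-out: OD600 growth recovery of NS1-expressing budding yeast. Cells grown overnight at 30C in -URA glucose medium, washed, resuspended and diluted 1:100 in 2% galactose assay medium, pH 6.0. Same strain lacking NS1 served as positive control.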
* marks the source's active call; other numbers are inactive results; i = inactive; ? = inconclusive; / = no result shown; [ ] = dose if it differs, or a comment. Unless noted, calls follow the shape of the dose curve; as a rule, active = well fitted inhibition curve with a large enough effect; inconclusive = small, poorly fitted or top-dose-only effect, or another doubt; inactive = no such curve, though single readings can be large or run the other way. Potency is read from the fitted curve at half-maximal effect.

SMILES	VACV mCherry inh	HCV inh	Pf growth 48h	Vaccinia Venus	Pf growth 96h	NS1 inh
Cc1cc(Oc2ccccc2)nc(SCC(=O)Nc2ccc(Cl)c(Cl)c2)n1	/	?	/	/	13µM*	-55%
CCN(CC)c1ccc(NC(=O)CCNS(=O)(=O)c2ccc3c(c2)CCC(=O)N3)c(C)c1	/	-17%	?	/	55%	7%
Cc1cccc(C)c1NC(=S)NCCc1ccc(O)c(O)c1	-6%	?	10µM*	-5%	-20%	/
CCOC(=O)c1cnc(-n2nc(C)cc2C)nc1NNc1nc(C)cc(C)n1	/	?	0.59µM*	/	2.9µM*	-2%
CCOC(=O)c1ccccc1NC(=O)c1c(O)c2ccccc2n(CC)c1=O	/	5%	-11%	-21%	-24%	6%
CCN(c1ccccc1)S(=O)(=O)c1cc(C(=O)NCc2ccco2)ccc1C	/	?	12µM*	/	13µM*	/
CCc1cc(=O)oc2cc(C)cc(OC(C)C(=O)NC3CCN(Cc4ccccc4)CC3)c12 (stereo unspecified)	-8%	13µM*	?	-12%	?	4%
O=C(O)/C(=C/c1ccco1)c1ccccc1	/	/	-8%	/	46%	/
O=C(Nc1ccccc1C(F)(F)F)C1CCCC1	i	15%	2%	-10%	-18%	7%
CCC1(C)CC(CC(=O)O)(c2ccccc2OC)CCO1 (stereo unspecified)	/	25%	49%	-13%	-26%	?
COC(=O)C(C(=O)OC)C1CCCCC1NS(=O)(=O)c1ccc(C)cc1 (stereo unspecified)	-9%	/	/	-14%	/	/
O=C(COC(=O)c1ccc(O)cc1O)NC12CC3CC(CC(C3)C1)C2	/	13µM*	?	/	-7%	/
O=C(Nc1ccc2nc(SCC(=O)N3CCc4ccccc43)sc2c1)c1cccc(F)c1	-11%	/	/	-8%	/	/
COC(=O)C(CC(C)C)NC(=O)/C=C/c1ccc(Cl)cc1 (stereo unspecified)	i	4%	?	10%	54%[5.75 µM]	/
CCCc1nnc2c(N(C)S(=O)(=O)c3ccc(C)cc3)nc3ccccc3n12	i	11%	?	-13%	13µM*	10%
Cc1cc(S(=O)(=O)Nc2nc(CN3CCOCC3)nc3sc4c(c23)CCC4)cc(C)c1C	-10%	-11%	-3%	-1%	5%	/
COC(=O)[C@]1(C)N[C@H](c2ccc(-c3cccc(Cl)c3)c(OC)c2)[C@@H]2C(=O)N(C)C(=O)[C@@H]21	i	11%	/	-8%	/	/
COc1cc2c(cc1OC)CN(c1nc(CN3CCOCC3)nc3sc4c(c13)CCCC4)CC2	?	?	9.3µM*	?	1.7µM*	-3%
CC(C)(C)c1ccc(OCCCNCc2ccccc2)cc1	-14%	11µM*	-19%	?	95%	-3%
CN1C(=O)C2(Nc3ccccc3-c3nc4ccccc4n32)c2ccccc21 (stereo unspecified)	/	-7%	8.3µM*	/	-8%	-37%
COC(CNC(=O)c1ccc(CS(=O)(=O)c2ccc(Br)cc2)o1)OC	i	9%	-26%[0.00184 µM]	-25%	5%	-1%
CCn1cc(C(=O)N2CCCc3ccccc32)c2cc(OC)c(OC)cc2c1=O	-19%	11%	15µM*	-11%	/	-14%
Cc1cccc(N2CCN(c3cccc(C)c3)C2c2cccnc2)c1	/	?	1.9µM*	/	-24%	-17%
O=C(Nc1nc2ccccc2n1Cc1ccccc1)c1ccc(COc2ccccc2[N+](=O)[O-])o1	/	?	1.9µM*	/	?	30%
Cc1nn(-c2ccccc2)c2c1C(c1ccncc1)C(C#N)=C(N)O2 (stereo unspecified)	/	6%	-15%	-14%	/	10%
SMILES	VACV mCherry inh	HCV inh	Pf growth 48h	Vaccinia Venus	Pf growth 96h	NS1 inh
Cc1cccc(C)c1NC(=O)C1CC2CCC1C2 (stereo unspecified)	5%	13%	/	2%	/	/
CCOC(=O)C1CCN(S(=O)(=O)c2ccc(Br)c(OCC)c2)CC1	/	8%	5%	-12%	4.7µM*	-6%
O=C(c1ccc(Cl)cc1)N1CCC2CC1c1cc(-c3ccccc3)ccc12 (stereo unspecified)	i	3%[8.37 µM]	/	-19%	/	/
O=C(Nc1ccc([N+](=O)[O-])cc1)Nc1ccc(N2CCOCC2)c2nonc12	?	-16%	?	10µM*	0%	/
O=C(O)C1=C[C@H](c2coc3ccccc3c2=O)C[C@H](OCCCCO)O1	-12%	?	0%	-7%	0%	4%
CCCn1c(SCC(=O)c2ccc3c(c2)OCCO3)n[nH]c1=O	6%	-12%	27%	7%	?	/
CC(C)(C)c1csc(SCC(=O)Nc2ccc(Cl)cn2)n1	/	?	12µM*	/	?	-1%
CCOC(=O)C1CCN(c2cc3c(cc2NC(=O)c2ccc(OC)c(OC)c2)n(C)c(=O)n3C)CC1	-20%	?	8.3µM*	-13%	?	-1%
OC(CN1CCCC1)c1ccccc1 (stereo unspecified)	-18%	/	/	-8%	/	/
Cc1cc(Oc2ccccc2)nc(SCC(=O)Nc2ccccc2)n1	/	?	/	/	?	-21%
Cc1noc(Cn2c(=O)c3ccccc3n(CC(=O)Nc3ccc(Cl)cc3)c2=O)n1	-2%	/	/	-6%	/	/
COc1ccc(C2/C=C\CN(S(=O)(=O)c3ccc(C)cc3)[C@H](Cc3ccccc3)C(=O)N2Cc2ccc(F)cc2)cc1 (stereo partly specified)	0%	?	4.1µM*	-7%	8.3µM*	?
Cc1[nH]c2ccccc2c1C(=O)C(=O)NCc1ccco1	/	11%	3%	/	12µM*	1%
CCCOC1(NC(=O)c2ccccc2)C(C)=CC(=O)C=C1C	/	19%	15%	/	3.3µM*	-2%
CCOc1ccc(CCNC(=O)c2ccc(Cl)c(S(=O)(=O)N3CCOCC3)c2)cc1OCC	i	?	12µM*	-12%	?	/
CCOC(=O)C1CCN(C(=S)Nc2cc(C)ccc2C)CC1	-22%	5%	16%	-5%	44%	11%
COc1cccc(NS(=O)(=O)c2ccc3c(c2)CCN3C(C)=O)c1	?	1.6µM*	?	-25%	?	0%
Cc1cc(OC(=O)c2c(C)cc(OC(=O)c3c(C)cc(O)cc3O)cc2O)cc(O)c1C(=O)O	7%	7%	/	5%	/	/
CCOCC(=O)Nc1ccc(S(=O)(=O)Nc2nccs2)cc1	/	21%	-5%	/	12µM*	0%
CCc1ccc(-c2cc(C)no2)cc1S(=O)(=O)N1CCN(c2ccc(F)cc2)CC1	/	5µM*	13µM*	/	?	13%
COC(=O)c1ccccc1NC(=O)C(C)NS(=O)(=O)c1ccc(OC)cc1 (stereo unspecified)	i	5%	1.3µM*	-11%	/	21%
